From PubChem BioAssay
Shown are actives, neighbours in structure and some others; about 2.8% of the full set was active somewhere.
Calpain2 inh: inhibitors of pig calpain II, primary screen, biochemical, fluorogenic peptide substrate, 1536-well. inhibition, % at 16 µM. 0.37% of 220,000 active. purified calpain II, 30 min;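 active = inhibition above about 50%, limit read from the data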
Mcl1-Noxa inh: Mcl-1/Noxa binding inhibitors, primary screen, biochemical, TR-FRET, 1536-well | 1.5% of 220,000 active | inhibition, % at 21.7 µM | TR-FRET Mcl-1/Noxa peptide binding, 2 h;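 active = compounds that cut the protein-peptide binding signal by more than 50% relative to plate controls in a single-dose test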;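 also: His-tagged Mcl-1 with rhodamine Noxa BH3 peptide and terbium anti-His antibody; 0% = Mcl-1 plus Noxa peptide wells and 100% = peptide-only wells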
Target sequence (Q07820 whole entry, looked up): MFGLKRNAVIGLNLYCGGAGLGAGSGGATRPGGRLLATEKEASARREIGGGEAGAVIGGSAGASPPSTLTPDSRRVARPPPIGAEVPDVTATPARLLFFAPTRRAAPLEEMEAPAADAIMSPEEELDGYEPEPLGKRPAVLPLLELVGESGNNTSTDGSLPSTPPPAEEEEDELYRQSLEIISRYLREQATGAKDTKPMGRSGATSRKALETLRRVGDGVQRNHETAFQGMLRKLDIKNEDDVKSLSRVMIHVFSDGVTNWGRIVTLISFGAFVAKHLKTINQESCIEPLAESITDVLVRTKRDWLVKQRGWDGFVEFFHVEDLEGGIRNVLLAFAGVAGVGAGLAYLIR
Bim-Mcl-1: inhibitors of Bim peptide binding to Mcl-1, primary screen, biochemical, bead-based flow cytometry, multiplex. 0.1% of 190,000 active. inhibition, % at 10 µM. Induced myeloid leukemia cell differentiation protein Mcl-1 (Homo sapiens), Q07820. Bim peptide-Mcl-1 binding; in the data active = inhibition above about 40%;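 also: 0% = no compound tracer wells and 100% = peptide blocker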
Mcl1 Bid PPI: Mcl-1/Bid binding inhibitors, primary screen, biochemical, TR-FRET, 1536-well; TR-FRET Mcl-1/Bid-Dy647 peptide binding; AID 1021, 2008; 0.97% of 220,000 active; inhibition, % at 21.7 µM;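 active = compounds that cut the binding signal by more than half at the single screening dose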;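 also: His-tagged Mcl-1 with europium anti-His antibody binding Bid BH3 peptide; 0% = Mcl-1 plus peptide wells and 100% = peptide-only wells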
L929 necroptosis: inhibitors of zVAD-triggered necroptosis, primary screen, L929 cells; L929 zVAD necroptosis rescue, ATP luminescence, 24 h; with zVAD 60 µM; 0.38% of 220,000 active; viability rescue, % at 10 µM;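 active = activation, scaled between plate controls, above about 75%, limit read from the data; inactive = activation under that limit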;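 also: 0% = zVAD with DMSO and 100% = DMSO alone without zVAD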
TNF necrop inh: inhibitors of TNF-alpha triggered necroptosis, primary screen, cell-based, Jurkat FADD-/-, single concentration; activation (protection from cell death), % at 10 µM; Jurkat FADD-/- TNF necroptosis rescue, ATP luminescence, 24 h; 0 = TNF only, 100 = no-TNF cells; 0.068% of 220,000 active; AID 463075, 2010;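 active = activation, meaning protection from cell death, of at least 50% relative to plate controls; inactive = activation below 50%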;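 also: necroptosis triggered by 40 ng/mL TNF-alpha added together with compound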
* = called active by the depositor; . = no result given; ! = not confirmed by another sample.

SMILES	Calpain2 inh	Mcl1-Noxa inh	Bim-Mcl-1	Mcl1 Bid PPI	L929 necroptosis	TNF necrop inh
COc1cc(/C=C(\C#N)c2[nH]nc(N)c2C#N)cc(OC)c1O	-25.7	56.4*	0.0	11.6	1.6	4.3
Cc1ccc2nc(NC(=O)COC(=O)c3ccccn3)sc2c1	22.4	11.3	-1.0	4.6	6.8	-0.8
C=CCn1c(CCCNC(=O)c2ccccc2OC)nc2ccccc21	81.3*	-8.7	4.0	-8.7	0.6	1.6
COc1ccccc1N1CCN(C(=O)CN2C(=O)c3ccccc3S2(=O)=O)CC1	-2.8	12.7	.	-11.1	-0.1	-0.9
O=C(c1cnc(Cl)c(Cl)c1)N1CCC(Cc2ccccc2)CC1	36.1	51.1*	1.0	3.9	0.5	1.0
O=C(O)C(Cc1ccccc1)N1C(=O)/C(=C/c2ccccc2)SC1=S (centres undefined)	15.8	20.8	-5.0	17.4	-0.1	1.4
CCN(CC)S(=O)(=O)c1ccc(C(=O)NNC(=O)C2CCN(S(=O)(=O)c3ccc(Cl)cc3)CC2)cc1	-3.7	0.8	-1.0	-16.6	0.7	0.2
Cc1nnc2n(c1=O)N=C(c1ccc(Cl)cc1)CS2	-1.7	5.2	-2.0	-25.1	0.8	0.4
COc1cccc(-c2nc(Oc3cccc(C)c3C)c3ccccc3n2)c1O	39.0	19.9	-4.0	51.8*	0.4	-1.2
COC(=O)CN1C(=O)N/C(=C/c2ccc(OC)cc2)C1=O	26.7	28.8	-7.0	-37.3	0.6	2.2
CCC(=O)Nc1ccc(N2CCC(C)CC2)cc1	18.5	42.0	-4.0	-21.1	1.2	-1.1
CCOC(=O)C1CCN(C(c2ccccn2)c2c(C)[nH]c3ccccc23)CC1 (centres undefined)	-18.2	59.2*	2.0	3.9	1.7	-8.4
CSC(=O)CC(=O)NC(=O)c1ccccc1	-1.0	-3.2	2.0	-54.8	-0.6	-1.9
CC(=O)/C(=N/Nc1ccccc1)Sc1nnc(C(O)c2ccccc2)n1-c1ccccc1 (centres undefined)	17.9	8.7	-4.0	-80.5	0.3	2.8
COC(=O)c1ccc2nc(Nc3nc4ccc(F)cc4s3)sc2c1	-145.8	95.2*	-6.0	81.2*	1.9	2.5
CN1CCN(Cc2c(O)ccc3occ(C(=O)c4ccccc4)c23)CC1	-11.0	3.5	0.0	-5.4	1.6	0.7
NS(=O)(=O)c1ccc(O)c(NC(=O)c2ccc([N+](=O)[O-])cc2)c1	-9.8	3.9	1.0	-13.8	1.2	-0.9
COc1cc(/C=C2\SC(=S)NC2=O)ccc1OS(=O)(=O)c1ccccc1	61.7*	79.0*	-13.0	-60.1	2.1	0.5
Cc1cccc(C)c1NC(=S)N(CCCN1CCOCC1)Cc1cccnc1	0.1	9.3	2.0	-7.4	0.5	1.0
CCOC(=O)C1=C(O)/C(=C\c2ccc(CNC(=O)C(=O)Nc3ccccc3)o2)N=C1C	-162.7	95.9*	-1.0	39.9	0.3	-0.8
O=C(O)/C(=C\c1ccccc1Cl)c1ccc(S(=O)(=O)N2CCCCC2)s1	-14.8	61.9*	0.0	35.6	3.5	0.5
CC(=O)Nc1ncc2c(n1)CC(c1ccco1)CC2=O (centres undefined)	-21.3	1.3	-1.0	-5.7	0.0	0.3
COc1ccc(-c2nc(N)n(C(=O)c3cccs3)n2)cc1	-36.7	-10.8	-1.0	-16.2	1.3	0.3
COc1ccc(NC(=O)C2CCCN(S(=O)(=O)c3ccc4c(c3)oc(=O)n4C)C2)c(OC)c1 (centres undefined)	-28.2	8.3	0.0	-9.4	0.5	0.5
CCCCn1c(NCc2ccc3c(c2)OCO3)nc2ccccc21	32.2	66.3*	0.0	-7.6	-0.8	2.2
SMILES	Calpain2 inh	Mcl1-Noxa inh	Bim-Mcl-1	Mcl1 Bid PPI	L929 necroptosis	TNF necrop inh
COc1cc(OC)cc(C(=O)N[C@@H](CCSC)c2nc3ccccc3[nH]2)c1	-1.1	15.6	-2.0	-35.3	9.7	2.6
O=C(O)CSc1cc(C(=O)c2ccccc2O)cn2c(=O)c3c4c(sc3nc12)CCCC4	7.3	79.6*	.	50.5*	-0.2	0.0
Oc1c(Cl)cc(Cl)cc1C(C#Cc1ccccc1)N1CCOCC1 (centres undefined)	53.4*	15.3	-2.0	24.0	-0.2	-4.5
CC(C)N1CCc2c(sc(NC(=O)c3ccc(S(=O)(=O)N4CCc5ccccc54)cc3)c2C(N)=O)C1	6.2	71.9*	-1.0	16.2	1.4	-4.2
Cc1ccc([N+](=O)[O-])cc1-c1ccc(/C=N/NC(=O)c2cc3c(ccc4ccccc43)o2)o1	-248.8	6.3	0.0	-13.0	1.6	2.2
Cc1c(C(=O)Nc2ccc(F)cc2)cn2c(nc3ccccc32)c1C#N	-77.9	-5.6	.	-52.3	-0.3	1.9
O=C(NC1CCCc2ccccc21)c1ccc2c(c1)OCO2 (centres undefined)	9.4	-4.7	-3.0	-13.9	-0.3	0.1
Clc1ccc(N/N=C/c2ccncc2)cc1Cl	4.5	51.0*	0.0	-38.8	2.5	2.3
Cc1snc(SCC(=O)c2ccc(F)cc2)c1C#N	5.9	-2.2	0.0	-26.3	2.8	6.7
COc1ccc2nc(NC(=O)CN3CCOCC3)sc2c1	-3.0	0.1	4.0	-17.9	10.9	0.8
Nc1[nH]n(-c2ccccc2)c(=O)c1N=Nc1ccc2ncsc2c1	-17.1	62.5*	.	-18.5	1.5	-0.8
O=P(O)(O)c1ccccc1OCCOCCOc1ccccc1P(=O)(O)O	-4.8	17.1	0.0	24.5	2.3	1.6
Cc1ccnc2c(N3C(=O)C4C5c6ccccc6C(c6ccccc65)C4C3=O)cccc12 (centres undefined)	-3.9	4.8	3.0	6.6	-0.3	-13.1
O=c1c2ccccc2c(/C=N/NS(=O)(=O)c2ccccc2)c(O)n1-c1ccccn1	9.6	29.6	3.0	-44.8	0.3	-0.6
CN(C)c1ccc(NC(=O)Nc2cccc(Cl)c2)cc1	36.4	75.9*	-5.0	0.7	0.3	2.2
Cc1ccc(C(=O)NC(=S)Nc2ccc(NC(=O)c3cccs3)cc2)cc1[N+](=O)[O-]	16.1	41.5	-6.0	51.6*	-0.7	3.3
O=C(c1ccco1)N1CCN(CC(=O)N2c3ccccc3CCc3ccccc32)CC1	9.1	14.8	-2.0	56.5*	1.5	-0.6
O=C(NCCO)c1ccc(Cl)c(Cl)c1	11.3	13.5	0.0	-6.8	2.4	1.2
CCOC(=O)C1=C(C)NC(=O)C(C(N)=O)C12CCCC2 (centres undefined)	-5.7	10.7	-3.0	-17.0	0.6	0.5
CC(C)C[C@H](NC(=O)c1[nH]cnc1C(=O)N[C@@H](C)c1ccccc1)C(=O)OCc1ccccc1	56.2*	-100.7	.	-41.4	1.1	-1.0
O=C1CCCC2=C1C(c1ccc(O)c(O)c1)Nc1ccc3ncccc3c12 (centres undefined)	-72.5	76.8*	5.0	-24.3	1.9	-1.8
Cc1ccc2[nH]c(=O)c(-c3nc4cc(C)ccn4c3NCc3ccco3)cc2c1	3.3	59.8*	0.0	80.1*	0.7	-0.5
